According to ChEMBL document CHEMBL1961873, “Compounds: GSK PKIS; Assays: Nanosyn kinase panel” (2012):

Assays:
[1] = target: Sphingosine kinase 1 (Homo sapiens) (UniProt Q9NYA1); conditions: at 1 µM;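 also: mean SPHK1 inhibition value reported from the GSK PKIS kinase panel screen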
[2] = target: T1, Sphingosine kinase 2 (Homo sapiens) (UniProt Q9NRA0); conditions: at 0.1 µM
T1 sequence (whole entry): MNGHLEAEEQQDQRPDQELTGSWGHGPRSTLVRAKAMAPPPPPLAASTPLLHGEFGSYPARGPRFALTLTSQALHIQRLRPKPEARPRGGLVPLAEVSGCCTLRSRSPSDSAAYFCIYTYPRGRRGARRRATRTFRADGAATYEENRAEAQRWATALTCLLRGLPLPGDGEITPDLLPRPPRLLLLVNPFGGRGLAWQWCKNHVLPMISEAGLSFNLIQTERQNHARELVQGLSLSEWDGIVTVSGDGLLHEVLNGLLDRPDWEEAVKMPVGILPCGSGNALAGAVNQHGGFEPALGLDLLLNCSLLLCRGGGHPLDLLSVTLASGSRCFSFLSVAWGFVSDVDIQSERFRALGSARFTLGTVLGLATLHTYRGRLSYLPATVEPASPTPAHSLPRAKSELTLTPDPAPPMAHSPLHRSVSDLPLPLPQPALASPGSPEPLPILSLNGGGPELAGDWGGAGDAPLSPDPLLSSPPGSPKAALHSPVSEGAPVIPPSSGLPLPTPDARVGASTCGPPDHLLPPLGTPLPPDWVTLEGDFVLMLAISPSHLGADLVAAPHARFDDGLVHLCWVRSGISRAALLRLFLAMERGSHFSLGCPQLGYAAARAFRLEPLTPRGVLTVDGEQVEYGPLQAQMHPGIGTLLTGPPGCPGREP

[3] = target: T1, Sphingosine kinase 2 (Homo sapiens); conditions: at 1 µM
[4] = target: Casein kinase II subunit alpha (Homo sapiens) (UniProt P68400); conditions: at 0.1 µM
[5] = target: Casein kinase II subunit alpha (Homo sapiens) (UniProt P68400); conditions: at 1 µM
[6] = target: T2, Inhibitor of nuclear factor kappa-B kinase subunit alpha (Homo sapiens) (UniProt O15111); conditions: at 0.1 µM
T2 sequence (whole entry): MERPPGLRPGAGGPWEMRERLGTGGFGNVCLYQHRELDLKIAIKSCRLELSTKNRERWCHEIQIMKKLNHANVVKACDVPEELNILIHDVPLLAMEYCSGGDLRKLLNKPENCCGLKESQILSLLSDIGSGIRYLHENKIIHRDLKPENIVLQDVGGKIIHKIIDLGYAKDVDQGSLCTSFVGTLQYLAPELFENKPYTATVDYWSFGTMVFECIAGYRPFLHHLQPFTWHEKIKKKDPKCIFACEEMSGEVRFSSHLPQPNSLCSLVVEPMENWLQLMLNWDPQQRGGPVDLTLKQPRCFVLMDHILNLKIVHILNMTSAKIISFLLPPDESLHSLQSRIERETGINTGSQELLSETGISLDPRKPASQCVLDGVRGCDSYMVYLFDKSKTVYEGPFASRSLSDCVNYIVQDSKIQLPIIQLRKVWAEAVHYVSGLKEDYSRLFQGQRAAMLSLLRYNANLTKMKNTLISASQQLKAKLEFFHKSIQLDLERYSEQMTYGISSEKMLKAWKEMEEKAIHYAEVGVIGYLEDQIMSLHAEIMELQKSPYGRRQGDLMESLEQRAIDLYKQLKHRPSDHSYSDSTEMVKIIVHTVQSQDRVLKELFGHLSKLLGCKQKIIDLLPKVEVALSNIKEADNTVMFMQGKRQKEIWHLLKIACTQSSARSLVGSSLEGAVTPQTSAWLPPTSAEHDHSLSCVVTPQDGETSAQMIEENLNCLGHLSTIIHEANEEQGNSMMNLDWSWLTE

[7] = target: T2, Inhibitor of nuclear factor kappa-B kinase subunit alpha (Homo sapiens); conditions: at 1 µM
[8] = target: T3, Inhibitor of nuclear factor kappa-B kinase subunit beta (Homo sapiens) (UniProt O14920); conditions: at 0.1 µM
T3 sequence (whole entry): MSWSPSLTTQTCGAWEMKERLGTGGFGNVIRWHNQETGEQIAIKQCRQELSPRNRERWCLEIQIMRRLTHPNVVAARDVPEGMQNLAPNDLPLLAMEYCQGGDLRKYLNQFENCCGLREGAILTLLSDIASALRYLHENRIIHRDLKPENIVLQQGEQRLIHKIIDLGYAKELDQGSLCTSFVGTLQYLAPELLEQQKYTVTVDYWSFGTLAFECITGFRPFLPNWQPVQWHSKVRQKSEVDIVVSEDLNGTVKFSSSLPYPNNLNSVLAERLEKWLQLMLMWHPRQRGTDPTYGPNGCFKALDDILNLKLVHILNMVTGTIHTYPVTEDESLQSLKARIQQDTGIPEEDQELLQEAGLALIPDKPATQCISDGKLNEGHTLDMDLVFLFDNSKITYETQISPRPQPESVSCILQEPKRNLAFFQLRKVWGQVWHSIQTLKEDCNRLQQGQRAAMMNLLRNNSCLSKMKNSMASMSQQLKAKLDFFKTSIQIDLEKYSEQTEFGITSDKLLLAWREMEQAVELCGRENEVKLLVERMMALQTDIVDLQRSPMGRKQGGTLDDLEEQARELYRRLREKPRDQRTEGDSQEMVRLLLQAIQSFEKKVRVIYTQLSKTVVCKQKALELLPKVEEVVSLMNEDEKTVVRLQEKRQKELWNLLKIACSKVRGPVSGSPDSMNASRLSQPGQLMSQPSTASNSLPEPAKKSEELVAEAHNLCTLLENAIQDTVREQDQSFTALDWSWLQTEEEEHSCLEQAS

[9] = target: T3, Inhibitor of nuclear factor kappa-B kinase subunit beta (Homo sapiens); conditions: at 1 µM
[10] = target: T4, Inhibitor of nuclear factor kappa-B kinase subunit epsilon (Homo sapiens) (UniProt Q14164); conditions: at 0.1 µM
T4 sequence (whole entry): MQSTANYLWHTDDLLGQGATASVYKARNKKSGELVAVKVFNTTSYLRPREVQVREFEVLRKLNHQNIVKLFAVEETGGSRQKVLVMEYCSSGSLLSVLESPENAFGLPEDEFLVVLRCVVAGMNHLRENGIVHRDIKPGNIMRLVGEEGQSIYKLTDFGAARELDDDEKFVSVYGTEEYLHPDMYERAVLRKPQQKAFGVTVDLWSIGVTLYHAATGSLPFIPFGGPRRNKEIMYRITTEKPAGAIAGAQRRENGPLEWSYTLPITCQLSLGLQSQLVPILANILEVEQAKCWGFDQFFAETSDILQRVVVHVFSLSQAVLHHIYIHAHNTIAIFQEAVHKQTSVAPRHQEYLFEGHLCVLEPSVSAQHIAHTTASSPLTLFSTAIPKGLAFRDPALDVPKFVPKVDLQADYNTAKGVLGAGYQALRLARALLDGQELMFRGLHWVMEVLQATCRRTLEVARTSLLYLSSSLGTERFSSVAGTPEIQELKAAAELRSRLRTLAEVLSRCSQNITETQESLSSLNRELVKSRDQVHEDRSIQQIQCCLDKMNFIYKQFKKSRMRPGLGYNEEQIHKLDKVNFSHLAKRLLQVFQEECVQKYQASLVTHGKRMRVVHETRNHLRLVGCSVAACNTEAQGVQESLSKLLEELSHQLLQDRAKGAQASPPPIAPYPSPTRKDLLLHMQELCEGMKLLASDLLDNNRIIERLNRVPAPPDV

[11] = target: T4, Inhibitor of nuclear factor kappa-B kinase subunit epsilon (Homo sapiens); conditions: at 1 µM
[12] = target: T5, Serine/threonine-protein kinase Nek1 (Homo sapiens) (UniProt Q96PY6); conditions: at 0.1 µM
T5 sequence (whole entry): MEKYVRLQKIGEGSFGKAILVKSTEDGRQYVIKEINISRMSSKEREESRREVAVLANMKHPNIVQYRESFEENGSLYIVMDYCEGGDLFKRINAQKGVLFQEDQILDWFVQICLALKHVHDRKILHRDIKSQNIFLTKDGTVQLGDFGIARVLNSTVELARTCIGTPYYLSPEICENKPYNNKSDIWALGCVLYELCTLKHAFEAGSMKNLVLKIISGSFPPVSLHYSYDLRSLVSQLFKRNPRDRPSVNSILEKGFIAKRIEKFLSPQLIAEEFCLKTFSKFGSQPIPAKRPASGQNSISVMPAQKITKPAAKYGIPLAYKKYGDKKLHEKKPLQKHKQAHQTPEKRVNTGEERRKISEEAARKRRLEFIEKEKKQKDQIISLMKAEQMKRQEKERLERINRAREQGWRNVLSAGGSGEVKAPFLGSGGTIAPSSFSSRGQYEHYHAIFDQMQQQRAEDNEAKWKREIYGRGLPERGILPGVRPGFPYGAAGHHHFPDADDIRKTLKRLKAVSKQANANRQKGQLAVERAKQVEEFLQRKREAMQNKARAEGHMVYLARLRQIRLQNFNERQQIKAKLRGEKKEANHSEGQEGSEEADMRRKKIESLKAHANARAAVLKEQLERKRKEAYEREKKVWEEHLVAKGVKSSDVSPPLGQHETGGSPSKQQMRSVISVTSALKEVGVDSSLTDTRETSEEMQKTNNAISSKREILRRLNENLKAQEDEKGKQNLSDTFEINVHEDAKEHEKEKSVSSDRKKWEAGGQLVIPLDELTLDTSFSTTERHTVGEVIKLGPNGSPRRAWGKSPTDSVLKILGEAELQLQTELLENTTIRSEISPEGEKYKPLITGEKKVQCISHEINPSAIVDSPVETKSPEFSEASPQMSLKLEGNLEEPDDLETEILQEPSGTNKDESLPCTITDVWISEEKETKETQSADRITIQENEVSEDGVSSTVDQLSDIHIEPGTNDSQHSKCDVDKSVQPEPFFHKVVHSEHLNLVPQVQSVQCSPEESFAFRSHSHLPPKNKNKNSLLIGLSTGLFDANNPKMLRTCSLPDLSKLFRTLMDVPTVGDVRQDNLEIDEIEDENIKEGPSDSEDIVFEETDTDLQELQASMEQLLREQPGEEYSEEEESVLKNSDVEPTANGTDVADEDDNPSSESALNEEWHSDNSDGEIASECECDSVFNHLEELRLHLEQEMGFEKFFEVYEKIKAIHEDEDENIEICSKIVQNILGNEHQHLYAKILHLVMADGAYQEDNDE

[13] = target: T5, Serine/threonine-protein kinase Nek1 (Homo sapiens); conditions: at 1 µM
[14] = target: T6, Serine/threonine-protein kinase Nek2 (Homo sapiens) (UniProt P51955); conditions: at 0.1 µM
T6 sequence (whole entry): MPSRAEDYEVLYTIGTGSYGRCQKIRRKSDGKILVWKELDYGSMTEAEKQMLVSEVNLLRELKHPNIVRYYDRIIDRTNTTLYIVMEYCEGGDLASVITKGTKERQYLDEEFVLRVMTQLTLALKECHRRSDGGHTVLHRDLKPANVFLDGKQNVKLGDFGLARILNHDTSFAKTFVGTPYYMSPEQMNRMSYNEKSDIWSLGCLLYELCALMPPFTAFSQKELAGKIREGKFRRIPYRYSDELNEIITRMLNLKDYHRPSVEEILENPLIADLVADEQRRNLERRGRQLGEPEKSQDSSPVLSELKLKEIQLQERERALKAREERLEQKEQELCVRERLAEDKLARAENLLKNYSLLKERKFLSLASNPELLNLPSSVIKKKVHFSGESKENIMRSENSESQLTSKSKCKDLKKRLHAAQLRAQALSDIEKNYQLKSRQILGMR

[15] = target: T6, Serine/threonine-protein kinase Nek2 (Homo sapiens); conditions: at 1 µM
[16] = target: Serine/threonine-protein kinase Nek6 (Homo sapiens) (UniProt Q9HC98); conditions: at 0.1 µM
[17] = target: Serine/threonine-protein kinase Nek6 (Homo sapiens) (UniProt Q9HC98); conditions: at 1 µM
[18] = target: Serine/threonine-protein kinase Nek7 (Homo sapiens) (UniProt Q8TDX7); conditions: at 0.1 µM
[19] = target: Serine/threonine-protein kinase Nek7 (Homo sapiens) (UniProt Q8TDX7); conditions: at 1 µM
[20] = target: T7, Serine/threonine-protein kinase Nek9 (Homo sapiens) (UniProt Q8TD19); conditions: at 0.1 µM;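 also: reported value is the mean percent inhibition of NEK9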
T7 sequence (whole entry): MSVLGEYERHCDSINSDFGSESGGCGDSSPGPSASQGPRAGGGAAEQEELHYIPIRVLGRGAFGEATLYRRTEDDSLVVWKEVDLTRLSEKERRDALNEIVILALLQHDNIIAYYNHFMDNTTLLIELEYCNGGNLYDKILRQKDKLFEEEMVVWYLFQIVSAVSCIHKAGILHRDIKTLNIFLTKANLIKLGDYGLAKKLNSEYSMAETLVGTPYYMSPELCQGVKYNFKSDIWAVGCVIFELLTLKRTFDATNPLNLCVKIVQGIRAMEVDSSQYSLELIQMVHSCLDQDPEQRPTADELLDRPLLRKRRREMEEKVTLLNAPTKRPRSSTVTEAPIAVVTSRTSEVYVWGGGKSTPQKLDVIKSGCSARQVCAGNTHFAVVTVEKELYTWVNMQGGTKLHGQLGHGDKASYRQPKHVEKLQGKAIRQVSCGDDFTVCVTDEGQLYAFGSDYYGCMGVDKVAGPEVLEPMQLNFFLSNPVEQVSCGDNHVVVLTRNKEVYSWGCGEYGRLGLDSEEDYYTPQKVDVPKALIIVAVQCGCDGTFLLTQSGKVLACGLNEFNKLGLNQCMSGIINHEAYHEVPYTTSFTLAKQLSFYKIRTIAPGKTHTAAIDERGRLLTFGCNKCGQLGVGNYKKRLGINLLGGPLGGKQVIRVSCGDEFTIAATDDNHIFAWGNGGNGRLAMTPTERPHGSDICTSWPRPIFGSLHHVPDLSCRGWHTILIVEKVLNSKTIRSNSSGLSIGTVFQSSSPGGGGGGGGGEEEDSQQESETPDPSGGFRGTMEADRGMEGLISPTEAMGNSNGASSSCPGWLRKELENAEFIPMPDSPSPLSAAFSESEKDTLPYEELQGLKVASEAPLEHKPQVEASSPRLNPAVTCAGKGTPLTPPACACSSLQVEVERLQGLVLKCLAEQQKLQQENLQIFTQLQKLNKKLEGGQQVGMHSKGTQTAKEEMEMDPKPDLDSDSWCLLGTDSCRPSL

Sequence of Casein kinase II subunit alpha (Homo sapiens) (P68400 whole entry, looked up): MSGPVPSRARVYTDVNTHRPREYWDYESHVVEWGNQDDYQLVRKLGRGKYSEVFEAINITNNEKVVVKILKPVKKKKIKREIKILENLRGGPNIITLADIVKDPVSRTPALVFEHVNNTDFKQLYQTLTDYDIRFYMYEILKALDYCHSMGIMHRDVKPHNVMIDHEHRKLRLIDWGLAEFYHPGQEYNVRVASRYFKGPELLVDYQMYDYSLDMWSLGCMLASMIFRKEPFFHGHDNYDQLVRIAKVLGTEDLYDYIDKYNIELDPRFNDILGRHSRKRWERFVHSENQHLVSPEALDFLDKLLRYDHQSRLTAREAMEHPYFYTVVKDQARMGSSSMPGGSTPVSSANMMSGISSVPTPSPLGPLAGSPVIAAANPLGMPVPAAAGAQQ
Sequence of Serine/threonine-protein kinase Nek6 (Homo sapiens) (Q9HC98 whole entry): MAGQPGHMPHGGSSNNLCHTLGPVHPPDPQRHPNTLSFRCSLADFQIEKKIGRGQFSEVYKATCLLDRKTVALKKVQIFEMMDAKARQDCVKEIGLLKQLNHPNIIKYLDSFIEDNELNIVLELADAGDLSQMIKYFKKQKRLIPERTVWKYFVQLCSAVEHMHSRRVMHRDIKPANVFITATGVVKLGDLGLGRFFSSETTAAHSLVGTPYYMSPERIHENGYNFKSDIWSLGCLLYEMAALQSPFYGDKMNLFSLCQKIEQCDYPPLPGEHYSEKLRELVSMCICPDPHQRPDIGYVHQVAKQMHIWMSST
Sequence of Serine/threonine-protein kinase Nek7 (Homo sapiens) (Q8TDX7 whole entry, looked up): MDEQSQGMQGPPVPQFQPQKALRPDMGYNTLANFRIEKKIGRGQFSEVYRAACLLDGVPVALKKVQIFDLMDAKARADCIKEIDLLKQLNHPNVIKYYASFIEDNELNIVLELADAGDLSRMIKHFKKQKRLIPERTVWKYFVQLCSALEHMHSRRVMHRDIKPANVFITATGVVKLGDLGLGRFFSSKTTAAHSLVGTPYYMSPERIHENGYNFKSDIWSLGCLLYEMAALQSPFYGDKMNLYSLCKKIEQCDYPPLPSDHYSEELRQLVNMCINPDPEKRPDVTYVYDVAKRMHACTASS
Sequence of Sphingosine kinase 1 (Homo sapiens) (Q9NYA1 whole entry): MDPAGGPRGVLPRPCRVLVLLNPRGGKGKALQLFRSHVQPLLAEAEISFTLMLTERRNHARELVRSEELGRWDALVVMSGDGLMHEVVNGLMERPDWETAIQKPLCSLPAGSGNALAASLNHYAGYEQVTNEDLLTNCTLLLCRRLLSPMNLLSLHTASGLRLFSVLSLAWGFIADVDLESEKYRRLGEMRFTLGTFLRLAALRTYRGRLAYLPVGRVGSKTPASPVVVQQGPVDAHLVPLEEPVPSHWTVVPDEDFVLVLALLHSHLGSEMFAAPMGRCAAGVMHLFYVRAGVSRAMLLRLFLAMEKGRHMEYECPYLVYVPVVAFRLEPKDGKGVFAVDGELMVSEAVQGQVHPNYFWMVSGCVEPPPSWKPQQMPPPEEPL

`COc1cccc(/C=N/Nc2ncnc3c2cnn3-c2cccc(OC)c2)c1` showed an inhibition [1] of 0.34%, an inhibition [2] of -0.71% and an inhibition [3] of -0.63%. The inhibition [4] was 5.99%, the inhibition [5] was 3.05% and the inhibition [6] was 7.48%. The inhibition [7] was -3.48%, the inhibition [8] was 6.4% and the inhibition [9] was 6%. For the same compound, the inhibition [10] was 4.37%, the inhibition [11] was 6.73% and the inhibition [12] was 1.81%. It also gave an inhibition [13] of 3.93%, an inhibition [14] of 5.68% and an inhibition [15] of 3.79%. It also gave an inhibition [16] of 1.07%, an inhibition [17] of 2.21% and an inhibition [18] of 3.9%. The inhibition [19] was 8.57% and the inhibition [20] was 7.75%.
